Laboratory results reported in PubChem BioAssay AID1851 (National Center for Advancing Translational Sciences (NCATS), 2009).
In all, about 16,000 compounds went through this assay and about 5,800 (36%) were called active. Another 23% or so got no clear call; they are omitted. Calls come from the whole dose curve; as a rule, active = well fitted curve in the direction sought with a large enough effect; inconclusive = small, poorly fitted or top-dose-only effect, or effect the other way; inactive = no such curve, though single readings can be large or run the other way. This is one part of the list.

Biological target: Cytochrome P450 2C19 (Homo sapiens) (UniProt P33261)
Sequence (P33261 whole entry, looked up): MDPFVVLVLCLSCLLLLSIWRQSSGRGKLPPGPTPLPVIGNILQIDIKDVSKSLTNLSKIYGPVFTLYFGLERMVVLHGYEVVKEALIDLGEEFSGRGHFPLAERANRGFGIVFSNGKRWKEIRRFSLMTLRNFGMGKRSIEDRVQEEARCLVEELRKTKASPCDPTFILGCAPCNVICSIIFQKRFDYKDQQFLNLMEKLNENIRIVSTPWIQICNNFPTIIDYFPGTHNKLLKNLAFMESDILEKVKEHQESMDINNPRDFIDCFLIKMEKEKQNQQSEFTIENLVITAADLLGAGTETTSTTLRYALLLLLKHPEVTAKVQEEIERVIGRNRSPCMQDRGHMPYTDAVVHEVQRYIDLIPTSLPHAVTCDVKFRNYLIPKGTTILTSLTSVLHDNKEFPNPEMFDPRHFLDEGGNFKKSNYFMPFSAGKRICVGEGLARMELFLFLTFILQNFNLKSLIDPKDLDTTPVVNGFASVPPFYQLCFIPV
Assay: Cytochrome panel assay with activity outcomes
Details: recombinant CYP, pro-luciferin dealkylation, luminescence, p450-cyp2c19; series mostly up to 57.1 µM
% is set by controls: 0 for no effect and ±100 for the full control effect.

| Compound | activity, negative = inhibition | AC50 |
| --- | --- | --- |
| COc1cc(OC)c(C#N)c(S(=O)(=O)Cc2ccccc2)c1 | – | 1260 nM (active) |
| COc1cc2nc(N3CC=[N+](C(=O)c4ccco4)CC3)nc(N)c2cc1OC | – | inactive |
| CN1CCN(S(=O)(=O)c2cc([N+](=O)[O-])ccc2N2CCCCCC2)CC1 | – | 631 nM (active) |
| COC(=O)C1CCN(c2cc(=O)n(C3CCCCC3)c(=O)[nH]2)CC1 | – | 3980 nM (active) |
| O=C(CSc1nc2ccccc2s1)Nc1nccs1 | – | 1580 nM (active) |
| CCOc1ccc(/C(O)=C2/C(=O)C(=O)N(CCCn3ccnc3)C2c2cccs2)cc1Cl (stereo unspecified) | – | 14100 nM (active) |
| Cc1ccc(Oc2nnc(-c3ccccc3)cc2C#N)cc1 | – | inactive |
| CCCCCc1nc2c(C#N)c(-c3ccc(Cl)cc3)ccn2n1 | – | 7940 nM (active) |
| Cc1noc(C)c1CS(=O)(=O)c1ccc(Br)cc1 | – | 282 nM (active) |
| OCCNc1ncnc2nc[nH]c12 | 10.2% [at 11.4 µM] (inactive) | – |
| COc1ccc(OC)c(C(=O)CN2C(=O)NC(C)(c3ccccc3)C2=O)c1 (stereo unspecified) | – | 224 nM (active) |
| CC(C)CNC(=O)CCCc1c[nH]c2ccccc12 | – | 2240 nM (active) |
| CN(Cc1ccco1)c1ncnc2ccc(-c3cccnc3)cc12 | – | 7940 nM (active) |
| O=C(COc1ccc2ccccc2c1)Nc1ccc(Cc2ccncc2)cc1 | – | 178 nM (active) |
| O=C(Nc1ccc(C(=O)Nc2ccc(C(=O)Nc3ccc(S(=O)(=O)O)c4cc(S(=O)(=O)O)cc(S(=O)(=O)O)c34)cc2)cc1)Nc1ccc(C(=O)Nc2ccc(C(=O)Nc3ccc(S(=O)(=O)O)c4cc(S(=O)(=O)O)cc(S(=O)(=O)O)c34)cc2)cc1 | – | inactive |
| CCCCOc1ccc(C(=O)N/C(=C\c2cccc([N+](=O)[O-])c2)C(=O)OCCC)cc1 | – | inactive |
| C=CC[C@@H]1C=C[C@H](O/N=C(\C)CCN2CCCc3nc(C)c(C)cc32)[C@H](CO)O1 | 29.1% [at 11.4 µM] (inactive) | – |
| O=c1oc2c(Cl)cc(Cl)cc2cc1-c1nnc(Nc2ccccc2F)s1 | – | inactive |
| O=S(=O)(c1ccccc1)N1CCC2(CCCN(c3ccccc3)C2)CC1 | – | 1580 nM (active) |

| Compound | activity, negative = inhibition | AC50 |
| --- | --- | --- |
| Cc1cc(O)c(C(C)C)cc1CN1CCCCC1 | 32.6% [at 11.4 µM] (inactive) | – |
| CS(=O)(=O)N1CCC[C@@]2(CCN(C(=O)Nc3cccc(C#N)c3)C2)C1 | – | inactive |
| Cc1c(S(=O)(=O)O)ccc(N=Nc2c(O)c(C(=O)O)cc3ccccc23)c1Cl | 14.5% [at 11.4 µM] (inactive) | – |
| O=C(Cn1c(SCC(=O)N2CCc3ccccc3C2)nc2ccccc21)NC1CCCC1 | – | 10000 nM (active) |
| Cc1c(-c2ccccc2)oc2c(C(=O)OCCN3CCCCC3)cccc2c1=O | – | inactive |
| CCOC(=O)c1cnc2c(cnn2C)c1NCCCN(C)C | – | inactive |
| C[C@H](NC[C@H](O)CP(=O)(O)CC1CCCCC1)c1ccc(Cl)c(Cl)c1 | – | inactive |
| CO[C@@H]1COC(=O)[C@H](Cc2ccccc2)NC(=O)C/C=C\[C@@H](C)[C@H](OC)COC(=O)[C@@H](C)NC(=O)C/C=C\[C@H]1C | 10.6% [at 11.4 µM] (inactive) | – |
| CCn1c(SCC(=O)NC2CCCCC2)nnc1-c1cc2cccc(OC)c2o1 | – | 10000 nM (active) |
| O=C(O)CS(=O)c1ccc2c3c(cccc13)C(=O)c1ccccc1-2 (stereo unspecified) | -37% [at 11.4 µM] (inactive) | – |
| Cc1noc(C)c1-c1ccc2ncnc(NCc3cccnc3)c2c1 | – | 20 nM (active) |
| N[C@@H](CC1=CS(=O)(=O)c2ccc(Cl)cc21)C(=O)O | -36.6% [at 11.4 µM] (inactive) | – |
| O=c1cc(N2CCN(c3cccc(Cl)c3)CC2)[nH]c(=O)n1C1CCCCC1 | – | 2510 nM (active) |
| COc1cccc(-c2ccc3ncnc(N(C)Cc4ccco4)c3c2)c1 | – | 2000 nM (active) |
| Nc1nc(-c2ccccc2)c(-c2ccccc2)c(-c2nc(N)nc(-c3ccccc3)c2-c2ccccc2)n1 | 13% [at 11.4 µM] (inactive) | – |
| COc1ccc(-n2nnnc2-c2cn(C)nc2C(F)(F)F)cc1 | – | 2240 nM (active) |
| C/C(=N\NC(=S)Nc1cccc(C)c1)c1ccccc1 | – | 447 nM (active) |
| CCSc1nnc(NC(=O)COc2ccc3ccccc3c2)s1 | – | 282 nM (active) |
| CCCCCCCCCCCCCCCCCC(=O)NC[C@@H](COP(=O)([O-])OCC[N+](C)(C)C)OCC | – | 25100 nM (active) |

| Compound | activity, negative = inhibition | AC50 |
| --- | --- | --- |
| N[C@H](C(=O)O)[C@@H]1[C@@H](C(=O)O)C1(F)F | – | inactive |
| Oc1ccccc1CNCc1ccccc1O | -44.5% [at 11.4 µM] (inactive) | – |
| CCN(CCCc1ccccc1)CCCc1ccccc1 | – | inactive |
| S=C1SCN(Cc2ccccn2)CN1Cc1ccco1 | – | 2240 nM (active) |
| Cc1ccccc1-c1cncnc1Nc1ccc(F)cc1 | – | 5010 nM (active) |
| O=C(c1cnccn1)N1CCC[C@@]2(CCN(c3ccccn3)C2)C1 | – | inactive |
| Oc1cc(O)c2c(c1)O[C@H](c1ccc(O)c(O)c1)[C@H](O)C2 | – | inactive |
| COc1ccc(Oc2nccc(-c3ccc(F)cc3)c2C#N)cc1 | – | inactive |
| CN(CC(=O)N1CCN(c2ccccc2)CC1)S(=O)(=O)c1cnc[nH]1 | – | 2240 nM (active) |
| COC(=O)C(NC(=O)c1ccc(Cl)cc1)(Nc1nc(C)cs1)C(F)(F)F (stereo unspecified) | – | 5010 nM (active) |
| CCCn1c(=O)c2[nH]c(-c3ccc(OCC(=O)NCCN)cc3)nc2n(CCC)c1=O | – | inactive |
| CN(C)c1ccc(-c2cncnc2NCCc2cnc[nH]2)cc1 | – | 79.4 nM (active) |
| CCOC(=O)c1ccc(S(=O)(=O)N2CCN(C)CC2)cc1 | – | inactive |
| O=C1CCCc2ccccc2N1Cc1ccccc1Cl | – | 1000 nM (active) |
| COc1ccc(O[C@H]2C=C[C@@H](c3ccccc3)O[C@H]2CO/N=C2/c3cc(OC)ccc3O[C@@H](c3cccc(OC)c3)[C@H]2O)cc1 | – | 501 nM (active) |
| O=c1c(-c2ccccc2)nc2cnc(N3CCNCC3)nc2n1-c1ccccc1 | – | inactive |
| N/N=C1/CC(=O)NC(=O)N1 | -9.46% [at 11.4 µM] (inactive) | – |
| CCOC(=O)[C@H](CCc1ccccc1)N[C@@H](C)C(=O)N1CCC[C@H]1C(=O)O | – | inactive |
